Measurements reported in the supplement of paper PMC11060735.
Structures can show the parent of a compound that is named as a salt. About 50 (3%) of roughly 1,800 compounds showed activity. Only a selection was taken, and actives are over-represented in it overall. A number with no mark means an inactive call.

Test system: mouse p16Ink4a+/- lung fibroblasts (INKBRITE, bleomycin-injured)
Assay: percentage of GFP+ (p16Ink4a+) fibroblasts among all cells in well; higher = less depletion of p16Ink4a+ cells, active = 20 or less
Details: 1 µM; 3 days

Row | SMILES | percentage of GFP+
1 | COc1ccc(C[C@H](NC(=O)[C@H](C)NC(=O)CN2CCOCC2)C(=O)N[C@@H](Cc2ccccc2)C(=O)[C@]2(C)CO2)cc1 | 11.6% (active)
2 | CC/C(=C(\c1ccccc1)c1ccc(OCCN(C)C)cc1)c1ccccc1 [Tamoxifen] | 34.9%
3 | C[C@@]1(c2cc(-c3cncnc3)c(F)cc2F)CCSC(N)=N1 | 36.4%
4 | COc1cc([C@@H]2c3cc4c(cc3[C@@H](O[C@@H]3O[C@@H]5CO[C@@H](c6cccs6)O[C@H]5[C@H](O)[C@H]3O)[C@H]3COC(=O)[C@H]23)OCO4)cc(OC)c1O [Teniposide] | 21.1%
5 | CN(C)Cc1ccc(S(=O)(=O)n2ccc(/C=C/C(=O)NO)c2)cc1 [Resminostat] | 37.1%
6 | COc1cccc2c1C(=O)c1c(O)c3c(c(O)c1C2=O)C[C@@](O)(C(=O)CO)C[C@@H]3O[C@H]1C[C@H](N)[C@H](O)[C@H](C)O1 [Doxorubicin] | 25.2%
7 | CC(C)(C)c1cnc(CSc2cnc(NC(=O)C3CCNCC3)s2)o1 | 28.7%
8 | CC(/C=C/C(=O)NO)=C\[C@@H](C)C(=O)c1ccc(N(C)C)cc1 [Trichostatin A] | 10.8% (active)
9 | CCCOc1ccc(C(=O)OCCN(CC)CC)cc1N [Proparacaine] | 37.1%
10 | CCN(c1cc(-c2ccc(CN3CCOCC3)cc2)cc(C(=O)NCc2c(C)cc(C)nc2O)c1C)C1CCOCC1 | 54.5%
11 | O=C(Nc1ccccc1Br)N[C@@H]1CCN(c2ccc(C(F)(F)F)cn2)C1 | 39.1%
12 | C[C@@H](Oc1cc(-n2cnc3ccc(CN4CCN(C)CC4)cc32)sc1C(N)=O)c1ccccc1C(F)(F)F | 27.8%
13 | O=C(O)c1cc(N=Nc2ccc(O)c(C(=O)O)c2)ccc1O [Olsalazine] | 43.3%
14 | Cc1ccc(=O)n(-c2ccccc2)c1 [Pirfenidone] | 46%
15 | CC1(C)CC(=O)c2c(C(F)(F)F)nn(-c3ccc(C(N)=O)c(N[C@H]4CC[C@H](O)CC4)c3)c2C1 | 6.92% (active)
16 | CC(C)(C#N)c1cc(Cn2cncn2)cc(C(C)(C)C#N)c1 [Anastrozole] | 45.5%
17 | CO/N=C(/C(=O)N[C@H]1C(=O)N2C(C(=O)O)=C(Cn3ccc(=N)n3CCO)CS[C@H]12)c1csc(N)n1 [Cefoselis Sulfate] | 17.3% (active)
18 | Cc1nc2n(c(=O)c1CCN1CCC(c3noc4cc(F)ccc34)CC1)CCCC2 [Risperidone] | 42.6%
19 | CCC(C)(Oc1ccc(C2(c3ccc(OC(C)(CC)C(=O)O)cc3)CCCCC2)cc1)C(=O)O (stereo unspecified) [Clinofibrate] | 52.6%
20 | CO/N=C(/C(=O)N[C@@H]1C(=O)N2C(C(=O)O)=C(CSC(=O)c3ccco3)CS[C@H]12)c1csc(N)n1 [Ceftiofur HCl] | 39.5%
21 | O=C1CCc2cc(OCCCCc3nnnn3C3CCCCC3)ccc2N1 [Cilostazol] | 45.1%
22 | CC(=O)N1CCN(CCOc2ccc(C3CCN(C4=Nn5c(nnc5C(F)(F)F)CC4)CC3)cc2)CC1 | 43.8%
23 | CNC(=O)c1cc(Oc2ccc(NC(=O)Nc3cc(C(C)(C)C)nn3-c3ccc4ncccc4c3)c(F)c2)ccn1 [Rebastinib] | 39.9%

Row | SMILES | percentage of GFP+
24 | CC(C)C[C@H](NC(=O)[C@H](CCc1ccccc1)NC(=O)CN1CCOCC1)C(=O)N[C@@H](Cc1ccccc1)C(=O)N[C@@H](CC(C)C)C(=O)[C@@]1(C)CO1 [Carfilzomib] | 4.67% (active)
25 | CC(C)c1cc(C(C)C)c(CC(=O)NS(=O)(=O)Oc2c(C(C)C)cccc2C(C)C)c(C(C)C)c1 [Avasimibe] | 53.1%
26 | C[C@@H](NCCCc1cccc(C(F)(F)F)c1)c1cccc2ccccc12 [Cinacalcet] | 33.2%
27 | CCCN1CCCC[C@H]1C(=O)Nc1c(C)cccc1C [Ropivacaine, Ropivacaine Hydrochloride] | 46%
28 | COc1ccc(-c2ccc3ncc4c(c3c2)n(-c2ccc(N3CCNCC3)c(C(F)(F)F)c2)c(=O)n4C)cn1 | 10.6% (active)
29 | CC1(C)CCC(C)(C)c2cc(NC(=O)c3ccc(C(=O)O)cc3)ccc21 [Tamibarotene] | 28.2%
30 | C[C@H](NC(=O)/C(C#N)=C/c1cccc(Br)n1)c1ccccc1 | 43%
31 | CN1CC[C@@H](c2c(O)cc(O)c3c(=O)cc(-c4ccccc4Cl)oc23)[C@@H]1CO | 20.2%
32 | O=C(/C=C/c1ccc(CN(CCO)CCc2c[nH]c3ccccc23)cc1)NO [Dacinostat] | 4.88% (active)
33 | CC(C)OC(=O)C(C)(C)Oc1ccc(C(=O)c2ccc(Cl)cc2)cc1 [Fenofibrate] | 45.5%
34 | Cn1cc(CNCC2CCN(c3ncc(C(=O)NO)cn3)CC2)c2ccccc21 [Quisinostat] | 1.92% (active)
35 | COC(=O)[C@H](c1ccccc1Cl)N1CCc2sccc2C1 [Clopidogrel] | 36.5%
36 | O=NO [Sodium Nitrite] | 52.2%
37 | Clc1cccc(Cl)c1NC1=NCCN1 [Clonidine] | 51.5%
38 | N=C(N)NC(=O)c1nc(Cl)c(N)nc1N [Amiloride] | 33.1%
39 | C[C@@H]1CN(CC(=O)Nc2ccc3c(c2)Cc2cccc(-c4cc(=O)cc(N5CCOCC5)o4)c2S3)C[C@H](C)O1 | 44.7%
40 | CCOC(=O)[C@H](CCc1ccccc1)N[C@H]1CS[C@H](c2cccs2)CN(CC(=O)O)C1=O [Temocapril] | 45.2%
41 | CC(C)c1nc(N(C)S(C)(=O)=O)nc(-c2ccc(F)cc2)c1/C=C/[C@@H](O)C[C@@H](O)CC(=O)O [Rosuvastatin, Rosuvastatin Calcium] | 41.7%
42 | O=C(O)COCCN1CCN(C(c2ccccc2)c2ccc(Cl)cc2)CC1 (stereo unspecified) [Cetirizine] | 46.1%
43 | CCOC(=O)N1CCC(=C2c3ccc(Cl)cc3CCc3cccnc32)CC1 [Loratadine] | 54.5%
44 | CCNC1=N[C@@H]2[C@@H](O)[C@H](O)[C@@H](CO)O[C@@H]2S1 [Thiamet G] | 56.9%
45 | Nc1nc(Cl)nc2c1ncn2[C@@H]1O[C@H](CO)[C@@H](O)[C@@H]1F [Clofarabine] | 35.5%
46 | Nc1nc(O)c2ncn(COCCO)c2n1 [Aciclovir] | 45.4%
